Data on 40 compounds can be found in PubChem BioAssay (NCI).

This is part of a sample that, as a whole, favours compounds with a hit. Of some 83,000 tested, about 20% had one in any assay.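 The test compound was applied at a single concentration to cells in 96-well plates for 48 hours, and percent growth was recorded.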 Values without a mark were called inactive. Active and inactive are the calls of the source.

This assay deals with BT-549 breast. Briefly: NCI-60 one-dose screen, 48 h (100 = growth as untreated, 0 = no growth, -100 = all killed). As to conditions: 10 µM unless noted. The protocol: Growth inhibition of the BT-549 human tumor cell line is measured as a screen for anti-cancer activity. Cells are grown in 96 well plates and exposed to the test compound for 48 hours. Compounds are tested at a single concentration, which is 10^-5 M for most compounds. The reported endpoint is percent growth (GI% or GIPRCNT), where numbers from 0 - 100% represent growth inhibition, and numbers from -100% - 0 represent cell death. For example, a value of 40 represents 60% growth inhibition. A value of 0 means no net growth occurred over the course of the experiment. A value of -40 indicates 40% of cells at the beginning of the experiment died by the end of the experiment. A value of -100 means all cells are dead at the end of the experiment.
NCI-60 Human Tumor Cell Lines Screen was performed using the standard one-dose NCI protocol, which is described in more detail at https://dtp.cancer.gov/discovery_development/nci-60/default.htm.
Compounds with GIPRCNT values below 10 were considered active. Activity score was based on GIPRCNT using the following formula: […]
Score is 0 for GIPRCNT values of 100 or above, 50 for GIPRCNT values of 0, and 100 for GIPRCNT values of -100.
Consider `O=C1Nc2ccccc2/C1=C/C(=N/c1nnc(-c2ccc(Cl)cc2)s1)c1ccccc1`, for which the growth was 31.9%.
The value for `CS(CCCCN=C=S)=NC(=O)c1c(F)c(F)c(F)c(F)c1F` (stereo not given) was 95.7%.
Turning to `CCCCCC(=O)Oc1ccc(/C(=C(\C)c2ccccc2)c2ccc(OCCN(CC)CC)cc2)cc1`, the growth is 72.7%.
The value for `O=C(O)c1cn(C2CC2)c2cc(N3CCN(Cc4nc5c(cnn5-c5ccc([N+](=O)[O-])cc5)c(=O)[nH]4)CC3)c(F)cc2c1=O` was 96.1%.
The value for `COc1cc2c(c(OC)c1OC)-c1ccc(N=NC(N)=S)c(=O)cc1[C@@H](NC(C)=O)CC2` was -37.5% (active); that for `COc1cccc(/C=C\C(=O)c2ccccc2)c1` was 97.4%; that for `O=C1C(=O)N(CCCCn2cc(CO)nn2)c2ccccc21` was 115%.
The value for `COc1cc(NCCCCCN=C(N)NC(N)=NC(C)C)c2ncccc2c1` was -0.951% (active); that for `CC(C)[C@H]1COC(=O)N1[C@@H]1C(=O)N([C@@H](CCC(=O)N2CCN(C3CCCC3)CC2)C(=O)N[C@@H]2CCCc3ccccc32)[C@@H]1/C=C/c1cccc(Br)c1` was 27.6%; that for `Cn1c(=O)c2c(ncn2CC[N+](C)(C)C)n(C)c1=O` was 115%.
For `O=C(C[C@@H](C(=O)NCc1cccc(C(F)(F)F)c1)N1C(=O)[C@@H](N2C(=O)OC[C@@H]2c2ccccc2)[C@H]1/C=C/c1ccccc1)NC1CCN(Cc2ccccc2)CC1`, the growth was 74.2%.
As for `COc1ccc2[nH]c(=O)c(/C=C/C(=O)c3ccc(Nc4nccc(-c5ccc6ccccc6c5)n4)cc3)cc2c1`, the growth was 98.9%.
The value for `O=c1c2cccc3c(Nc4c(F)cccc4F)ccc(c32)c2nc3ccccc3n12` was 98.7%; that for `CCCCCCCCCCCCCC1=NCCN1CCO` was 123%.
The figure for `COc1cc2c(=O)n(CC3CCCCC3)c3c4cc[nH]c4ncc3c2cc1OC` is 25.9%; for `C=C1CCC2C3(C)COC(c4ccccc4Br)OC3CCC2(C)C1C/C=C1/C(=O)OCC1OC(C)=O` (stereo not given) it is -74.2% (active).
The value for `CCCCCCCCCCCCCCCCCCNC(=O)[C@H]1CSC(c2ccc(OC)c(F)c2)N1` (stereo not given in full) was -60.2% (active); that for `O=[N+]([O-])c1cccc(-c2nc3sccn3c2-c2ccnc(NCCNS(=O)(=O)c3ccc(C(F)(F)F)cc3)n2)c1` was 26.4%; that for `CC[C@]12C=CCN3CC[C@@]4(c5ccc(OC)cc5N(C)[C@H]4[C@@](O)(C(=O)OC)[C@@H]1OC(=O)CCC(=O)N[C@@H](Cc1c[nH]c4ccccc14)C(=O)OC)[C@@H]32` was 115%.
On to `COc1ccc(C(=O)/C=C/c2c[n+](=O)c3ccc(F)cc3n2[O-])cc1`, for which the growth was 103%.
The figure for `O=C(O)c1ccc(=O)[nH]n1` is 106%; for `Cc1nc2nc(N)nc(N)c2nc1C` it is 89.4%.
The figure for `CCCCCCCCCC(=O)Oc1ccc(/C(=C(/C)c2ccccc2)c2ccc(OCCN3CCCC3)cc2)cc1` is 24.5%.
The figure for `COc1cnc2c(c1)C(=O)c1c-2n(CCCN2CCNCC2)c(=O)c2cc([N+](=O)[O-])ccc12` is 21.7%; for `CC(=O)C1=C(O)C=C2Oc3c(C(=O)/C=C/c4cc(Cl)cc(Cl)c4)c(O)c(C)c(O)c3[C@]2(C)C1=O` it is -19.9% (active).
For the compound `Cc1ccc2cnc(N)c(C#Cc3cncc(C(=O)Nc4ccc(CN5CCN(C)CC5)c(C(F)(F)F)c4)c3)c2c1`, the growth was -75.1% (active).
The figure for `COc1ccc(/C=C2\N=C3Sc4cc(Cl)ccc4C(=O)N3C2=O)cc1` is 114%; for `CCOC(=O)c1cnc2ccc(Br)cc2c1Nc1cccc(S(=O)(=O)NC)c1` it is 101%; for `CCN(CC)CC#CCOC(=O)[C@]1(C)CCC[C@@]2(C)[C@H]1CC(C=O)=C1C=C(C(C)C)CC[C@@H]12` it is 53%.
The value for `COc1cc(C2CC(=O)Nc3c2c(C)nn3-c2nc3ccccc3[nH]2)cc(OC)c1OC` (stereo not given) was 113%; that for `CN(C)CCOc1ccc(-c2nc3ccc(-c4nc5ccc(N6CCN(C)CC6)cc5[nH]4)cc3[nH]2)cc1` was 74.2%.
For `CCOC(=O)c1c2c(n3ccc(NC(=O)CCN(CC)CC)cc13)C(=O)c1ncccc1C2=O`, the growth is 75.9%.
The value for `C=C1CC[C@@H]2[C@](C)(COC(C)=O)[C@H](OC(C)=O)CC[C@@]2(C)[C@@H]1CC(Nc1ccc(S(=O)(=O)Nc2nc(C)cc(C)n2)cc1)C1=CCOC1=O` (stereo not given in full) was 71.9%; that for `CCNS(=O)(=O)c1ncnc2nc[nH]c12` was 129%.
The value for `Cc1cc(=O)oc2cc(Oc3nc(-c4cccs4)cn4c(-c5cccs5)cnc34)ccc12` was 25%.
Regarding `COc1cccc(NC(=O)c2sc3nc4c(cc3c2N)CN(Cc2ccccc2)CC4)c1`, the growth is 65.5%.
The value for `CCCCNP1(NCCCC)=NP(NCCCC)(NCCCC)=NP(NCCCC)(NCCCC)=NP(NCCCC)(NCCCC)=N1` was 45.4%; that for `COc1cc(/C=N/N(C)C)ccc1O` was 105%; that for `O=c1c2cccc3c(Nc4ccccn4)ccc(c32)c2nc3ccccc3n12` was 87.4%.
Turning to `O=C(O)c1c([N+](=O)[O-])cnc2ccccc12`, the growth is 96.7%.
